Unmarked numbers belong to inactive results. For some assays here: Results with a measured potency or affinity are listed apart. The source made the active and inactive calls. Unless noted, no rule for the calls is given here.
Legend:
[1] = antimalarial activity against Dd2 strain (AID 2302;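 active = growth inhibition above 50% at the single 2 µM test dose, taken to imply half-maximal potency below 2 µM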;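 also: 0% = DMSO untreated growth and 100% = chloroquine plus artemisinin killed control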); details: P. falciparum Dd2 in RBCs, LDH growth readout, 72 h; at 2 µM; stronger effect = higher value
[2] = HepG2 cytotoxicity, primary screen, cytotoxicity control for P. falciparum antimalarial project, cell-based, ATP luminescence (AID 2303;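 active = inhibition above 50%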;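 also: 0% = DMSO wells and 100% = digitonin-killed cells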); details: HepG2 viability, 24-48 h, at 10 µM, stronger effect = higher value
[3] = target: L-lactate dehydrogenase (Plasmodium falciparum (isolate CDC / Honduras)) (UniProt Q27743); experiment: PfLDH activity inhibition – cell lysate, 3D7 strain, counter-screen for P. falciparum growth inhibition project (AID 2304);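 also: 0% = vehicle and 100% = reference inhibitor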; details: P. falciparum 3D7 crude extract, LDH APAD/NBT absorbance; at 2 µM; stronger effect = higher value
[4] = inhibition of 3D7 malaria parasite growth – strain 3D7 (AID 2306);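 also: 0% = DMSO wells and 100% = chloroquine plus artemisinin control wells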; details: P. falciparum 3D7 erythrocytic growth, LDH absorbance, 72 h; at 2 µM; stronger effect = higher value
[5] = target: Calcium-dependent protein kinase 1 (Plasmodium falciparum (isolate 3D7)) (UniProt P62344); experiment: PfCDPK1 kinase inhibitors, biochemical, TCAMS library (AID 1159585; cut-off not given, nearly all actives have IC50 up to about 0.98 µM;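 also: inhibitors leave more ATP so luminescence rises with inhibition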); details: recombinant PfCDPK1, Kinase-Glo ATP depletion luminescence
[6] = target: Plasmodium falciparum protein kinase 6 (PK6, PF3D7_1337100) (UniProt Q8IDW1); experiment: PfPK6 kinase inhibitors, biochemical, TCAMS library (AID 1159586); details: recombinant PfPK6, Kinase-Glo ATP depletion luminescence
[7] = target: Protein kinase 7 (PK7), Plasmodium falciparum 3D7 (PF3D7_0213400) (UniProt Q7YTF7); experiment: inhibition of Plasmodium PK7 catalytic activity – biochemical, TCAMS antimalarial set, Kinase-Glo luminescence (AID 1159587); details: recombinant PfPK7, Kinase-Glo ATP depletion luminescence
[8] = target: Calcium-dependent protein kinase 4 (Plasmodium falciparum (isolate 3D7)) (UniProt Q8IBS5); experiment: PfCDPK4 kinase inhibitors, biochemical, TCAMS library (AID 1159588; cut-off not given, nearly all actives have IC50 up to about 0.91 µM); details: recombinant PfCDPK4, Kinase-Glo ATP depletion luminescence
Chain of Calcium-dependent protein kinase 4 (Plasmodium falciparum (isolate 3D7)) (Q8IBS5 whole entry, looked up): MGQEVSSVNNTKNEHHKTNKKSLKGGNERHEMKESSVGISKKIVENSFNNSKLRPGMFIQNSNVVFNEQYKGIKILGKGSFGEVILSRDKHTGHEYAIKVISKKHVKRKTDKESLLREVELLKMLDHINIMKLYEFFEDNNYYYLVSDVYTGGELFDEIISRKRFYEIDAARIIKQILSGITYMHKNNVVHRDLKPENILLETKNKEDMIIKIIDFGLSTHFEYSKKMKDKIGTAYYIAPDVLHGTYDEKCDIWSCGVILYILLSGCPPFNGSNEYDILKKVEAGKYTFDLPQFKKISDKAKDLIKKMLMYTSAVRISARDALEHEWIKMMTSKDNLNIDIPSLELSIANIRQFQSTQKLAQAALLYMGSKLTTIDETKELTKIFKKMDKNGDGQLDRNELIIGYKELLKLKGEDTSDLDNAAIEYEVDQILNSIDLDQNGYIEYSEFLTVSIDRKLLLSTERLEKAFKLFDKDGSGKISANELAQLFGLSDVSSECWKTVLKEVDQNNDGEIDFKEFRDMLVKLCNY

Chain of L-lactate dehydrogenase (Plasmodium falciparum (isolate CDC / Honduras)) (Q27743 whole entry, looked up): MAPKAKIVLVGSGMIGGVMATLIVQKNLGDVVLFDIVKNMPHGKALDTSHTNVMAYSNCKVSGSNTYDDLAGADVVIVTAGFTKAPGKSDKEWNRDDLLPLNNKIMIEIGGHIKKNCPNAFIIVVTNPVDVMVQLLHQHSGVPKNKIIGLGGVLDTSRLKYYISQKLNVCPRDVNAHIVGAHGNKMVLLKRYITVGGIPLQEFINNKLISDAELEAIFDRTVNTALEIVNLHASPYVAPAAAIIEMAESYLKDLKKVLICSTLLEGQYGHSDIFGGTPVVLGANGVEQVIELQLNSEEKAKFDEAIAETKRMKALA
Chain of Protein kinase 7 (PK7), Plasmodium falciparum 3D7 (PF3D7_0213400) (Q7YTF7 1-343): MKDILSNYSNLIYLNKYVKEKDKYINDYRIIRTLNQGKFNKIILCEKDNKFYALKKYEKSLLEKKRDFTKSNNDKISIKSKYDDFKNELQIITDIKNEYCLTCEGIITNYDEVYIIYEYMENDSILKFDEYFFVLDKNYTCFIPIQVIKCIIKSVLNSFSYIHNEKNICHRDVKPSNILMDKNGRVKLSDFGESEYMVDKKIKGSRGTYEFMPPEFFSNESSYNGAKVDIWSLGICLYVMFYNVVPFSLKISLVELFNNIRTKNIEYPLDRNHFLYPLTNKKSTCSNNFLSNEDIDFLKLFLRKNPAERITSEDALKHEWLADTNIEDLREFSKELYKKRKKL
Chain of Calcium-dependent protein kinase 1 (Plasmodium falciparum (isolate 3D7)) (P62344 whole entry, looked up): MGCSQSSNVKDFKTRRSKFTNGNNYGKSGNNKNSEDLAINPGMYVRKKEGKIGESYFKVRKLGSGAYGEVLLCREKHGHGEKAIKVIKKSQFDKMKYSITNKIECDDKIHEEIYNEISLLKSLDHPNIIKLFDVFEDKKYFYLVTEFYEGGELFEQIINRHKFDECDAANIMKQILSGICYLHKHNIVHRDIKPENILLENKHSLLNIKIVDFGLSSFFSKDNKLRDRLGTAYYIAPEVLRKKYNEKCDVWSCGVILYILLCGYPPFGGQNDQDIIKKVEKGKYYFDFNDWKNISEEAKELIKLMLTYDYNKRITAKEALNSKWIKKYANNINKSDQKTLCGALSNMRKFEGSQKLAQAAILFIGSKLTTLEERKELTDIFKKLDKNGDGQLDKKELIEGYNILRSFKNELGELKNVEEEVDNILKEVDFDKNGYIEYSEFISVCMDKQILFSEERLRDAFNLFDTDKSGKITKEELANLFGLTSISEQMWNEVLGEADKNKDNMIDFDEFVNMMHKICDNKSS
Chain of Plasmodium falciparum protein kinase 6 (PK6, PF3D7_1337100) (Q8IDW1 1-305): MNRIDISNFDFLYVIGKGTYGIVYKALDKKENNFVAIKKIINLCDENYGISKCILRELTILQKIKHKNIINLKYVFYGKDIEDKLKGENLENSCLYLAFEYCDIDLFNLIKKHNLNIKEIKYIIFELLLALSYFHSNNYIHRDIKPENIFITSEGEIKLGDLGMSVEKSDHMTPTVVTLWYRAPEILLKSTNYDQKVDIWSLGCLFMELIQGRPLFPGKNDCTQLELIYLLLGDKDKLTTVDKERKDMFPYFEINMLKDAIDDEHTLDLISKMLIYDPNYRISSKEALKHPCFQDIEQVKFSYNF

SMILES | growth inhibition [1] | inhibition [2] | inhibition [3] | growth inhibition [4] | outcome [5] | outcome [6] | outcome [7] | outcome [8]
CCOc1ccccc1C(=O)N1CCc2cc3nccc(N4CCN5CCC[C@H]5C4)c3cc21 | 58% (active) | 4% | -8% | 100% (active) | inactive | inactive | inactive | inactive
CN(C)c1ccc(OCCCCCCOc2ccccc2)cc1 | 68% (active) | -7% | -5% | 85% (active) | inactive | inactive | inactive | inactive
COc1cc(Nc2nccc(N3CCC(NC(=O)Nc4cccc(C(C)=O)c4)C3)n2)cc(OC)c1OC (stereo not given) | 34% | 8% | -3% | 91% (active) | inactive | inactive | inactive | inactive
CCc1ccc(C(=O)NC(=O)c2ccccc2O)cc1 | 84% (active) | -4% | 1% | 95% (active) | inactive | inactive | inactive | inactive
O=C(NCCN1CCOCC1)c1ccc(O)c(-c2cccc(C(F)(F)F)c2)c1 | 48% | -1% | 3% | 95% (active) | inactive | inactive | inactive | inactive
c1ccc(CCNCc2ccc(-c3ccc(CNCc4ccc5c(c4)OCO5)cc3)nc2)cc1 | 67% (active) | 24% | 5% | 94% (active) | inactive | inactive | inactive | inactive
Cc1cc(N[C@@H](Cc2ccccc2)C(=O)Nc2ccccc2)nc(NCCc2ccccc2)n1 | 87% (active) | 8% | 3% | 101% (active) | inactive | inactive | inactive | inactive
C[C@H](Cc1ccc(OCCCCCCOc2ccc(C[C@@H](C)N[C@H](C)c3ccccc3)cc2)cc1)NC[C@H](O)c1cccc(Cl)c1 | 98% (active) | 99% (active) | -4% | 99% (active) | inactive | inactive | inactive | inactive
CO/C(=C\C=C\c1cc2cc(Cl)c(Cl)cc2[nH]1)C(=O)NCCCN1CCN(c2ccncc2)CC1 | 96% (active) | 12% | 4% | 98% (active) | inactive | inactive | inactive | inactive
Cc1ccc(NC(=O)Nc2ccc(I)c(OCCN(C)C)c2)cc1Cl | 22% | 11% | -4% | 98% (active) | inactive | inactive | inactive | inactive
N/C(=N/C(=NCCCCCCN=C(/N=C(/N)Nc1ccc(Cl)cc1)N1CCCCC1)N1CCCCC1)Nc1ccc(Cl)cc1 | 98% (active) | -7% | 0% | 100% (active) | inactive | inactive | inactive | inactive
CS(=O)(=O)c1ccc(-c2cnc(N)c(-c3ccc(O)cc3)c2)cc1 | 94% (active) | 38% | 2% | 84% (active) | inactive | inactive | inactive | inactive
COc1ccc2nccc([C@@H](O)CN3CCC(NCc4cc5ccccc5[nH]4)CC3)c2n1 | 55% (active) | 17% | 3% | 101% (active) | inactive | inactive | inactive | inactive
CN(C)CCCNCCS(=O)(=O)c1cccc(Nc2ccc(-c3cccc(N(C)C)c3)cn2)c1 | -3% | 19% | -2% | 98% (active) | inactive | inactive | inactive | inactive
Cn1nc(C(F)(F)F)c(-c2ccc(F)cc2)c1NC(=O)Nc1ccc(F)cc1F | 98% (active) | 11% | -2% | 100% (active) | inactive | inactive | inactive | inactive
Cc1cc2nc(-c3cc(-c4cccc(NS(C)(=O)=O)c4)cnc3N)[nH]c2cc1C | 32% | 43% | -2% | 102% (active) | inactive | inactive | inactive | inactive
CCc1ccc(-n2c(=O)c3cccnc3n2CC(=O)NC2CCCC2)cc1 | 27% | -1% | -7% | 98% (active) | inactive | inactive | inactive | inactive
O=C(Nc1ccc2c(c1)CCC2)c1nc(N2CCN(c3ccncc3)CC2)ccc1Cl | 97% (active) | 55% (active) | -1% | 101% (active) | inactive | inactive | inactive | inactive
CCN(CC)CCNc1ccnc2[nH]c3ccc(I)cc3c12 | 95% (active) | 14% | -1% | 100% (active) | inactive | inactive | inactive | inactive
Clc1ccc2c(NCCCCCCCCNc3ccnc4cc(Cl)ccc34)ccnc2c1 | 96% (active) | 2% | 4% | 99% (active) | inactive | inactive | inactive | inactive

SMILES | growth inhibition [1] | inhibition [2] | inhibition [3] | growth inhibition [4] | outcome [5] | outcome [6] | outcome [7] | outcome [8]
COc1cc(NC(=O)/C=C/c2ccccc2OC(F)(F)F)cc(OCCN2CCN(CCN3CCOCC3)CC2)c1 | 25% | 20% | -1% | 98% (active) | inactive | inactive | inactive | inactive
CN1CCCC1CCOc1ccc2c(c1)N(C(=O)Nc1cc(Br)cc(C(F)(F)F)c1)CC2 (stereo not given) | 97% (active) | 13% | -6% | 102% (active) | inactive | inactive | inactive | inactive
C=CCc1cccc(OC)c1OCCCON1C(N)=NC(N)=NC1(C)C | 95% (active) | 58% (active) | -1% | 94% (active) | inactive | inactive | inactive | inactive
O=[N+]([O-])c1cccc(CNCC2CCN(CC3CCCCC3)CC2)c1 | 14% | 11% | 2% | 90% (active) | inactive | inactive | inactive | inactive
Nc1cccc(CNCc2ccc(-c3ccc(-c4nc5ccccc5[nH]4)s3)cc2)c1 | 93% (active) | 12% | 4% | 100% (active) | inactive | inactive | inactive | inactive
O=C(Nc1cc(Cl)cc(Cl)c1)Nc1ccccc1C(=O)NC1CCCCC1 | 100% (active) | 12% | 4% | 101% (active) | inactive | inactive | inactive | inactive
CNS(=O)(=O)c1ccc(NC(=O)c2cc(-c3cccnc3)nc3ccc(Br)cc23)cc1 | 55% (active) | 9% | 5% | 101% (active) | inactive | inactive | inactive | inactive
CCCCCCN(CCCCCC)CC(O)c1cc(-c2ccc(Cl)cc2)nc2c(C)cc(C)cc12 (stereo not given) | 98% (active) | 27% | -2% | 98% (active) | inactive | inactive | inactive | inactive
COc1cccc2c(NN=Cc3cccc(Cl)c3)cc(C)nc12 | 75% (active) | 3% | 2% | 101% (active) | inactive | inactive | inactive | inactive
O=C(Nc1cccc(-c2cccc(-c3nc4ccc(C(F)(F)F)cc4[nH]3)c2)c1)c1ccoc1 | 61% (active) | 32% | -2% | 99% (active) | inactive | inactive | inactive | inactive
CCC(C)(C)c1ccc(OCCCC(=O)Nc2ccc(Cl)c([N+](=O)[O-])c2)c(C(C)(C)CC)c1 | 88% (active) | -1% | -8% | 92% (active) | inactive | inactive | inactive | inactive
FC(F)(F)c1cc(Nc2ccc(Oc3ccccc3)cc2)c2cc(-c3ccncc3)ccc2n1 | 70% (active) | -12% | -2% | 102% (active) | inactive | inactive | inactive | inactive
CC(=O)Nc1ccc([N+](=O)[O-])c2c(Br)cccc12 | -1% | -3% | -4% | 100% (active) | inactive | inactive | inactive | inactive
CC1(C)N=C(N)N=C(N)N1OCCCCCCOc1ccc(Cl)c2ccccc12 | 94% (active) | 62% (active) | 1% | 91% (active) | inactive | inactive | inactive | inactive
COc1ccc2nccc([C@@H](O)CN3CCC(NC(=O)c4ccc(CN5CCN(c6cccc(C)c6)CC5C)cc4)CC3)c2c1 (stereo not given in full) | 86% (active) | 50% (active) | 4% | 97% (active) | inactive | inactive | inactive | inactive
Cc1ccc2nc3c(cc(C(=O)NCc4ccccc4)c(=N)n3CCCn3ccnc3)c(=O)n2c1 | -1% | 10% | -3% | 93% (active) | inactive | inactive | inactive | inactive
CCCCc1cc(NC2CCN(C)CC2)nc(Nc2ccccc2)n1 | 29% | 7% | -2% | 103% (active) | inactive | inactive | inactive | inactive
NC(=O)c1sc(-n2cnc3ccccc32)cc1OCc1ccccc1[N+](=O)[O-] | 46% | 10% | -2% | 99% (active) | inactive | inactive | inactive | inactive
N#Cc1ccc2[nH]cc(CN3CCC4(CC3)CN(CCNCc3ccccc3)C(=O)CO4)c2c1 | -2% | -3% | 1% | 98% (active) | inactive | inactive | inactive | inactive
COc1ccc2nccc(N(C)CC3(O)CCC(NCc4ccc5c(n4)NC(=O)CS5)CC3)c2n1 (stereo not given) | 23% | 1% | -1% | 98% (active) | inactive | inactive | inactive | inactive

From PubChem BioAssay
